Screening results (PubChem)
This excerpt belongs to a sample that is enriched for hits.
TDP1 cell CPT: growth inhibition of DT40 Tdp1-/-;hTDP1 cells with camptothecin (screen for TDP1 inhibitors) | chicken DT40 Tdp1-/-;hTDP1 cells + 20 nM CPT, ATP luminescence, 48 h | Potency, µM (top dose mostly 46.2 µM), for inactives: top-dose activity change, negative = growth inhibition, usual class: inhibitors | AID 686979 | actives 12% (n = 420,000); note: potency is the fitted concentration of half-maximal effect; nearly all actives have a fitted effect of over 55% in size
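Chicken DT40 Tdp1-/- cells stably complemented with human TDP1 were seeded at 400 cells/well in medium containing 20 nM camptothecin, exposed to pin-transferred compounds, and grown at 37 °C for at least 48 hr. Viability was read as ATP luminescence.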
ALOX12 inh: blocks human arachidonate 12S-lipoxygenase; purified 12hLO, xylenol orange hydroperoxide absorbance; P18054; Potency, µM (highest dose often 108 µM), inactives show top-dose activity change, negative = inhibition, hits mostly inhibitors; actives 1.1% (n = 580,000); note: potency is the fitted concentration of half-maximal effect
Target sequence (P18054 whole entry, looked up): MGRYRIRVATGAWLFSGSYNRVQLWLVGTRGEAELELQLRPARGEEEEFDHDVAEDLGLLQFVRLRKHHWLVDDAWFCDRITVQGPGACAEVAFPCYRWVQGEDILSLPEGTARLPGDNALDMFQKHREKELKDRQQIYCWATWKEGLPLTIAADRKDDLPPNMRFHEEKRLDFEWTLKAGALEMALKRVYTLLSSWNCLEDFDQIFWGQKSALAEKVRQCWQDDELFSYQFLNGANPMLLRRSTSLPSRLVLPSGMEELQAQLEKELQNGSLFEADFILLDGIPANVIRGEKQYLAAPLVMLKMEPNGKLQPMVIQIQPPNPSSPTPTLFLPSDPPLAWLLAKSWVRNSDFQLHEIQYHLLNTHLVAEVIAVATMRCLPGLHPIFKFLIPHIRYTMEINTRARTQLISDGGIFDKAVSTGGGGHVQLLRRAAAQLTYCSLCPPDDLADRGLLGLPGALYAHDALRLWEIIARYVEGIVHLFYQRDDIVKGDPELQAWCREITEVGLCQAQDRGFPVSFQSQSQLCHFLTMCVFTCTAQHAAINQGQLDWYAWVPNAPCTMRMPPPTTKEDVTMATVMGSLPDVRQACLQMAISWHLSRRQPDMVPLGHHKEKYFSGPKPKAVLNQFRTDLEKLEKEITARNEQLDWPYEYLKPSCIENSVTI
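Purified human 12hLO at 150 nM in 25 mM Hepes, 0.01% Triton X-100, pH 7.0, preincubated 15 min at room temperature with compound. Reaction started with 40 uM arachidonic acid, 30 min at room temperature. Hydroperoxide measured by Fe-xylenol orange, 573/405 nm absorbance ratio.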
HT1080 IDH1KD tx: kills HT-1080 cells with IDH1 knockdown | HT-1080 IDH1 knockdown viability, ATP luminescence, 48 h | Potency, µM (highest dose often 46.1 µM), for inactives: at the top dose activity, negative = toxicity, actives largely listed as cytotoxic | actives 2% (n = 360,000) | AID 686971;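 note: potency is the fitted concentration of half-maximal effect; 0% = DMSO wells and -100% = cell-free medium wells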
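Assay cells: HT-1080 with IDH1 knockdown, 750 per well, RPMI/5% FBS. Exposure: 48 h at 37 °C following 2 h pre-incubation. Read: CellTiter-Glo luminescence; fitted concentration-response, curve class assigned.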
HT1080NT lethal: kills 2HG-producing HT-1080-NT fibrosarcoma cells | HT-1080-NT fibrosarcoma viability, CellTiter-Glo ATP luminescence, 48 h | Potency, µM (doses to about 46.1 µM), for the others: top-dose activity, negative = less viability, most hits filed as cytotoxic | actives 1.6% (n = 360,000) | AID 686970;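 note: NT is the 2HG producing partner of a matched IDH1 knockdown line; potency is the fitted concentration of half-maximal effect; 0% = DMSO-treated cells and -100% = media-only wells without cells; nearly all actives have a fitted effect of over 55% in size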
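Fibrosarcoma NT cells, 750 per well in 5% FBS RPMI, were exposed to compound for 48 hours. Viability: CellTiter-Glo luminescence.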
TDP1 cell noCPT: qHTS for Inhibitors of human tyrosyl-DNA phosphodiesterase 1 (TDP1): qHTS in cells in absence of CPT | DT40 Tdp1-/- hTDP1 cells, no CPT, ATP luminescence, 48 h | Potency, µM (series often up to 46.2 µM), inactives show top-dose activity change, negative = growth inhibition, hits mostly inhibitors | actives 15% (n = 420,000); note: potency is the fitted concentration of half-maximal effect; nearly all actives have a fitted effect of over 55% in size
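Readout: luminescence from CellTiter-Glo after 30 min in the dark at RT. Cells: DT40 Tdp1-/- with stable hTDP1, 400/well. Exposure: compounds alone, ≥48 hr, 37 °C.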
IL1B secr inh: blocks inflammasome-driven IL-1 beta release. activity change, % at 57.5 µM. THP-1 LPS/ATP IL-1B secretion, AlphaLISA, 16 h; stronger effect = lower value. AID 743279. actives 4.7% (n = 360,000); in the data active = activity change below about -50%; inconclusive = mostly about -30% to -49%
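Secreted IL-1B measured by AlphaLISA bead assay after 16 h compound exposure of THP-1 cells; compounds (final up to 57.5 uM) added 1 h before LPS (250 ng/mL) and ATP (1.25 mM) stimulation; lower signal means less secretion.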
Numbers without * were called inactive; u = inconclusive; x = not tested or not shown; [ ] = remark or other dose. Unless noted, calls come from the whole dose curve; as a rule, active = well fitted curve in the direction sought with a large enough effect; inconclusive = small, poorly fitted or top-dose-only effect, or another doubt; inactive = no such curve, though single readings can be large; an effect the other way counts as inactive or inconclusive. Unless noted, % is set by controls: 0 for no effect and ±100 for the full control effect.

SMILES	TDP1 cell CPT	ALOX12 inh	HT1080 IDH1KD tx	HT1080NT lethal	TDP1 cell noCPT	IL1B secr inh
CCCCN1C(=S)NC[C@@H]1c1ccccc1	-14%	-22%	2%	15%	-19%	10
C[C@@H]1CN([C@H](C)CO)S(=O)(=O)c2ccc(Br)cc2O[C@H]1CN(C)C(=O)C1CC1	-19%	10%	18%	6%	-9%	-6
Cc1nn(CCc2nc(-c3ccccc3)cs2)c2[nH]c(=O)cc(C(F)(F)F)c12	x	7.1µM*	x	x	x	x
C=C(C)C1CC=C(C)/C(=N/NC(=O)c2ccc(NC(=O)c3cccc(C)c3)cc2)C1 (stereo unspecified)	u	10%	15%	12%	18µM*	-21
O=C(NCCc1ccc(F)cc1)C(=O)NCC(c1cccs1)S(=O)(=O)c1cccs1 (stereo unspecified)	u	-28%	x	x	26µM*	x
COc1cc(OC)c(N(C)C(=O)c2sc3nc4n(c(=O)c3c2C)CCCCC4)cc1Cl	17%	0%	x	x	-2%	x
O=C(COc1ccccc1[N+](=O)[O-])Nc1ccc(NC(=O)c2cc3ccccc3o2)cc1	23µM*	-2%	-22%	-10%	u	-12
O=C(COc1ccccc1)Nc1sc2c(c1C(=O)Nc1ccccc1)CCCCC2	u	u	x	x	0.46µM*	x
CCc1cccc(NC(=O)c2oc3ccc4c(c3c2C)C(=O)CC(C)(C)O4)c1	u	-7%	x	x	21µM*	x
CCCCC(=O)Nc1c(C(=O)N2CCN(c3ccccc3)CC2)oc2ccccc12	15µM*	-7%	x	x	9.2µM*	x
CC1(C)CC(=O)C2=C(C1)Nc1ccccc1NC2c1cccs1 (stereo unspecified)	-1%	6%	26%	9%	-3%	1
COc1cccc(-c2nn(C)c3sc(C(=O)NCCCN(C)Cc4ccccc4)cc23)c1	u	0%	18µM*	18µM*	16µM*	-79*
O=C1c2cccc(NCCCNCCO)c2C(=O)c2cccc(NCCCNCCO)c21	5.8µM*	6%	16µM*	u	5.8µM*	-103*
COC(=O)c1ccc2nc(C3CCCCC3)c(CC(C)(C)C)n2c1	u	u	u	u	u	65
COc1ccc(S(=O)(=O)N(CC(=O)Nc2ccc(OC)cc2OC)c2ccc(Cl)cc2)cc1	23µM*	-28%	x	x	26µM*	x
O=C(CN1CCN(S(=O)(=O)c2ccc(F)cc2)CC1)c1ccc(O)c(O)c1	u	u	-3%	-3%	23µM*	14
COc1ccc2c(c1)c(C(=O)N/N=C/c1cccc(O)c1)c(C)n2C	18µM*	-5%	13%	19%	10µM*	-9
Fc1ccc(-n2nnc(-c3cccnc3)n2)cc1	3%	u	6%	3%	-22%	33
CC(OC(=O)C1=NNC(=O)CC1)C(=O)c1c[nH]c2ccccc12 (stereo unspecified)	x	-6%	x	x	x	x
C[C@H](CO)N1C[C@H](C)[C@@H](CN(C)C)Oc2c(NC(=O)Cc3ccccc3)cccc2C1=O	u	-12%	1%	1%	-24%	53
COC(=O)c1c(NC(=O)Cc2ccccc2)sc2c1CCN(C(C)C)C2	u	21%	-5%	-15%	u	u
O=C(NCCc1ccccn1)C1CC12CCN(C(=O)c1ccc(F)cc1Cl)CC2 (stereo unspecified)	23%[9.04 µM]	5%	x	x	-10%	x
O=C(c1cc(-c2ccc(Br)cc2)nc2ccccc12)N1CCN(c2ccccc2O)CC1	u	-29%	u	u	u	-62*
COCCN1Cc2cc(C(=O)OC)c3c(c2C1=O)c1cc(F)ccc1n3S(=O)(=O)c1cccc(C)c1	x	-21%	x	x	x	x
CCSc1ccc2c(c1)N(CCCN1CCN(C)CC1)c1ccccc1S2	26µM*	u	u	18µM*	u	-57*
Cc1cc2c(cc1C)NC(CC(=O)Nc1cccc(Cl)c1)C(=O)N2 (stereo unspecified)	16µM*	0%	x	x	u	x
